Screens deposited in PubChem BioAssay by several laboratories.
Compounds with a hit are over-represented: about 2.3% of the library has one in this group of screens.
MCL1-BIM inh: MCL1-BIM-BH3 interaction inhibition (human). GST-MCL1 / FITC-Bim-BH3 fluorescence polarization. inhibition, % at 10.9 µM. 0.68% of 320,000 active. AID 2057;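 active means inhibition above the mean inhibition of all tested compounds plus 3 SD, set per campaign, cut at about 40% in these data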;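 further: higher means more loss of mP so more displacement of Bim peptide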
GLD-1 TGE inh: GLD-1-TGE RNA interaction inhibition (C. elegans); purified GLD-1 + fluorescein TGE RNA, fluorescence polarization; inhibition, % at 5.96 µM; 0.44% of 320,000 active; AID 2280;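 active means percent inhibition above a per-plate cutoff, the plate mean of test compounds plus 3 SD, cut at about 30% in these data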
Target sequence (Q17339 whole entry, looked up): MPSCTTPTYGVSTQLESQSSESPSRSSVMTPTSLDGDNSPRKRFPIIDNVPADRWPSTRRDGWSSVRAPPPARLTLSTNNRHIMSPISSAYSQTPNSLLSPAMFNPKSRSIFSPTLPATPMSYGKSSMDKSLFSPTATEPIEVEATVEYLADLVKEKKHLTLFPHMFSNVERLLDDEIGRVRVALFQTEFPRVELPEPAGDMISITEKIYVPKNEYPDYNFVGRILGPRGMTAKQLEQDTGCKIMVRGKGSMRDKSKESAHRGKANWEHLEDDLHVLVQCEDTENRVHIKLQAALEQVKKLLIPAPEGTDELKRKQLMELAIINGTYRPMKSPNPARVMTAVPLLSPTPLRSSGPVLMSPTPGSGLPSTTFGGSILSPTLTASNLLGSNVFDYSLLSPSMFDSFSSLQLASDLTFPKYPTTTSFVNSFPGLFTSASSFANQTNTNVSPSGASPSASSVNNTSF
Bim-Mcl-1: human Bim-Mcl-1 interaction inhibition | Q07820 | Bead-based flow cytometry, Bim peptide-Mcl-1 binding | inhibition, % at 10 µM | 0.1% of 190,000 active; in the data active means inhibition above about 40%
BCLXL inh: inhibitors of human Bcl-xL; Q07817; GST-Bcl-xL / FITC-Bim BH3 peptide fluorescence polarization; inhibition, % at 10.9 µM; 0.7% of 320,000 active;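 active means inhibition above the mean of all tested compounds plus 3 SD, cutoff set per campaign, cut at about 30% in these data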;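 further: inhibitors lower millipolarization by displacing the labeled peptide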
Target sequence (Q07817 whole entry, looked up): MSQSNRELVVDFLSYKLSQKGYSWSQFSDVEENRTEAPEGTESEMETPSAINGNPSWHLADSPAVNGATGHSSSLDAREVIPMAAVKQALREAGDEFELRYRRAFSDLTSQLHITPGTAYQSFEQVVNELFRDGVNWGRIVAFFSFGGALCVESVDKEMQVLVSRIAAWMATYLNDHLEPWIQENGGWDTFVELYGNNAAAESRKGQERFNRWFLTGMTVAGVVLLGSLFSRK
Mcl1 Noxa PPI: disrupts binding of human Mcl-1 to Noxa peptide; Q07820; TR-FRET Mcl-1/Noxa peptide binding, 2 h; inhibition, % at 21.7 µM; 1.5% of 220,000 active;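 active means compounds that cut the protein-peptide binding signal by more than 50% relative to plate controls in a single-dose test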;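 further: His-tagged Mcl-1 with rhodamine Noxa BH3 peptide and terbium anti-His antibody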
Mcl1-Bid inh: Mcl-1/Bid interaction inhibition; TR-FRET Mcl-1/Bid-Dy647 peptide binding, 1536-well; 0.97% of 220,000 active; AID 1021; inhibition, % at 21.7 µM; Q07820;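 active means compounds that cut the binding signal by more than half at the single screening dose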;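 further: His-tagged Mcl-1 with europium anti-His antibody binding Bid BH3 peptide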
BCLXL inh confirm: Bcl-xL (human) inhibition, MCL1 counter-screen confirmation | shares compounds with MCL1-BIM inh | 54% of 1,700 active | GST-Bcl-xL / FITC-Bim BH3 peptide FP binding | inhibition, % at 10.9 µM;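 active means inhibition above a cutoff equal to the mean inhibition of all tested compounds plus 3 SD, cut at about 30% in these data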
MCL1 inh confirm: confirmation of human MCL1 and BIM-BH3 interaction inhibitors | shares compounds with MCL1-BIM inh | GST-MCL1 / FITC-Bim-BH3 fluorescence polarization | inhibition, % at 10.9 µM | 61% of 1,700 active;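 active means inhibition above the average of all tested compounds plus 3 SD, cut at about 40% in these data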
Hits are given with their value; 0 = inactive; - = no result shown; + = active, no number.

SMILES | MCL1-BIM inh | GLD-1 TGE inh | Bim-Mcl-1 | BCLXL inh | Mcl1 Noxa PPI | Mcl1-Bid inh | BCLXL inh confirm | MCL1 inh confirm
CCOC(=O)C1CCN(C(=O)c2ccc(Cl)c(S(=O)(=O)N3CCOCC3)c2)CC1 | 0 | 0 | 0 | 0 | 0 | 0 | - | -
Cc1nc(Cl)c2c(n1)NC1=C(O2)C(=O)CCC1 | 198 | 168 | 0 | 165 | 0 | 0 | 146 | 175
O=C(O[C@@H]1OC2COC(=O)c3cc(O)c(O)c(O)c3-c3c(cc(O)c(O)c3O)C(=O)O[C@@H]([C@H]1O)[C@@H]2O)c1cc(O)c(O)c(O)c1 | 91 | 0 | 0 | 62 | 113 | 0 | 74 | 87
Cc1cccc(NC(=O)CN2C(=O)N/C(=C/c3cc(C)n(-c4cccnc4)c3C)C2=O)c1 | 0 | 0 | 0 | 0 | 0 | 0 | - | -
COc1ccc(C(=O)N2CCn3c(C)ccc3C2C)cc1 (stereo unspecified) | 49 | 0 | 0 | 47 | 0 | 0 | 0 | 0
COc1ccc(NS(=O)(=O)c2ccc(-n3nnc4ccccc43)c([N+](=O)[O-])c2)cc1 | 0 | 0 | 0 | 0 | 0 | 0 | - | -
Nc1cccc2c(=O)c3ccccc3[nH]c12 | 41 | 0 | - | 0 | - | - | 37 | 0
CC[C@@H](C)[C@H](NC(=O)C1CCN(C(=O)[C@@H](NS(=O)(=O)c2ccc(C)cc2)C(C)C)CC1)C(=O)O | 0 | 0 | 0 | 0 | 0 | 0 | - | -
Cc1cc([N+](=O)[O-])cc2c1NC(c1ccccn1)C1CC=CC21 (stereo unspecified) | 0 | 0 | 0 | 0 | 0 | 0 | - | -
CC(C)C(=O)Nc1nnc(S(=O)(=O)N2CCCCCC2)s1 | 0 | 0 | - | 0 | - | - | - | -
COc1ccccc1-n1nnnc1SCC(=O)Nc1ccc(C)c(N)c1 | 139 | 93 | - | 141 | - | - | 0 | 0
COc1cccc2c1C(=O)c1c(O)c3c(c(O)c1C2=O)C[C@@](O)(C(=O)CO)C[C@@H]3O[C@H]1C[C@H](N)[C@@H](O)[C@H](C)O1 | + | + | - | + | - | - | + | +
CCOC(=O)N1CCN(C(=O)COC(=O)c2cc(Cl)c(O)c(Cl)c2)CC1 | 0 | 0 | 0 | 0 | 0 | 0 | - | -
COC(=O)COc1ccc(C2Nc3c(Cl)ccc(C(=O)O)c3C3C=CCC32)cc1 (stereo unspecified) | 53 | 0 | 0 | 43 | 0 | 0 | 34 | 0
Cn1ccc2cc3c(cc21)CCN3C(=O)Nc1cccnc1 | 46 | 0 | - | 0 | - | - | 39 | 50
O=C(CSc1nc(-c2ccc(F)cc2)cs1)Nc1ccccn1 | 64 | 0 | 0 | 0 | 0 | 0 | 0 | 0
NS(=O)(=O)c1ccc(N=Nc2c[nH]c(=O)c(O)c2)cc1 | 163 | 39 | - | 130 | 0 | 0 | 169 | 195
O=C(NCCCc1ccccc1)c1cccc(Br)c1 | 0 | 0 | - | 0 | - | - | - | -
Cn1cc(CCC(=O)NCc2ccc(Cl)cc2)c2ccccc21 | 53 | 0 | - | 0 | - | - | 0 | 0
CCCOc1ccc(CNC(=S)Nc2ccccc2)cc1Cl | 42 | 0 | - | 0 | - | - | 0 | 0
CCc1ccc2nc(NC(=O)c3ccc(N4C(=O)CCC4=O)cc3)sc2c1 | 0 | 0 | - | 0 | 0 | 0 | - | -
CCOc1ccc(C2OC34CCCCC3C(C#N)(C#N)C2(C#N)C(=N)O4)cc1OC (stereo unspecified) | 167 | 130 | 0 | 143 | 0 | 0 | 107 | 133
Nc1nnnn1/N=C/c1cc(Cl)cc(Cl)c1O | 133 | 78 | - | 109 | - | - | 134 | 148
Cc1ccc(S(=O)(=O)c2nc(Cc3ccccc3)oc2N2CCOCC2)cc1 | 58 | 0 | - | 0 | - | - | 0 | 79
O=C(O)c1ccc(-c2ccc(/C=c3/sc4nc5ccccc5n4c3=O)o2)cc1Cl | 40 | 0 | - | 0 | - | - | 0 | 0
SMILES | MCL1-BIM inh | GLD-1 TGE inh | Bim-Mcl-1 | BCLXL inh | Mcl1 Noxa PPI | Mcl1-Bid inh | BCLXL inh confirm | MCL1 inh confirm
CC1=C(C(=O)OC2CCCC2)C(c2coc3ccccc3c2=O)C2=C(CCCC2=O)N1 (stereo unspecified) | 0 | 0 | 0 | 0 | 0 | 0 | - | -
Nc1ccc(C(=O)N/N=C\c2cc(N=Nc3cccc4ccccc34)ccc2O)cc1 | 66 | 0 | 0 | 0 | - | 65 | 0 | 72
CCOc1ccc(OCC)c(NC(=O)C2CCN(S(=O)(=O)c3c(C)[nH]c(=O)[nH]c3=O)CC2)c1 | 0 | 0 | 0 | 0 | 0 | 0 | - | -
Cc1ccccc1NC(=O)COC(=O)c1ccc2nc(C)c(C)nc2c1 | 0 | 0 | - | 0 | - | - | - | -
CC1(C)Cc2c(C#N)c(N3CCN(C(=O)c4ccco4)CC3)nc(-c3ccco3)c2CS1 | 68 | 0 | 0 | 35 | 53 | 0 | 0 | 49
CC(=O)Nc1ccc(N/C=C2/CCCC2=O)cc1 | 80 | 0 | - | 0 | 0 | 0 | 0 | 0
CC(=O)N1CCN(C(=O)c2ccco2)CC1 | 0 | 0 | - | 0 | - | - | - | -
CC(O/N=C/c1ccccc1OC(F)F)C(=O)Nc1cccc(S(=O)(=O)N2CCOCC2)c1 (stereo unspecified) | 0 | 0 | 0 | 0 | 0 | 0 | - | -
Cc1c(Cl)cccc1NC(=O)CSCc1cc(=O)[nH][nH]1 | 0 | 0 | 0 | 0 | 0 | 0 | - | -
O=C1C(=Cc2cccn2-c2ccc(O)cc2)C(=O)c2ccccc21 | 199 | 61 | 0 | 169 | 0 | 70 | 152 | 190
O=C(O)C1CCCC2CN3CCc4c([nH]c5ccccc45)C3C(O)C21 (stereo unspecified) | 104 | 35 | - | 86 | - | - | 0 | 0
O=C1c2cccc(O)c2C(=O)c2c(O)cc(CO)cc21 | 100 | 81 | - | 93 | - | - | 81 | 100
Cc1cc(C)n2nc3nc4c(cc3c2n1)CCCC4 | 106 | 38 | 0 | 111 | 0 | 0 | 0 | 0
COc1ccccc1N1CCN(c2ccc3cc(S(=O)(=O)N4CCCCC4)ccc3n2)CC1 | 0 | 0 | - | 0 | - | - | - | -
Oc1cc2c(cc1O)[C@H]1c3ccc(O)c(O)c3OC[C@@]1(O)C2 | 57 | 0 | - | 0 | - | - | 76 | 108
CC(C)(C)c1ccc(C(=O)Nc2cccc3c(=O)[nH][nH]c(=O)c23)cc1 | 43 | 46 | 0 | 0 | 0 | 0 | 42 | 47
O=C(N1CCOCC1)N1CCC(n2nnc3cc(F)ccc32)CC1 | 87 | 40 | 0 | 76 | 0 | 0 | 54 | 62
Cc1cc(C)c(NC(=O)COC(=O)c2cccc3c2C(=O)c2ccccc2C3=O)c(C)c1 | 0 | 0 | 0 | 0 | 0 | 0 | - | -
COc1ccc(/C=N/NC(=O)CCN2CCN(c3ccccc3)CC2)c(OC)c1OC | 0 | 0 | 0 | 0 | 0 | 0 | - | -
CC1(C)C(=O)Nc2ccccc2N1C(=O)COC(=O)COc1cccc(C(F)(F)F)c1 | 0 | 0 | - | 0 | - | - | - | -
CCOC(=O)C(C#N)=C1CCN(Cc2ccccc2)CC1 | 60 | 0 | - | 58 | - | - | 36 | 0
COC(=O)C1=C(O)/C(=C\c2ccc(CNS(=O)(=O)c3ccccc3)o2)N=C1C | 48 | 0 | 0 | 45 | 0 | 0 | 31 | 54
